Measured values taken from PubChem BioAssay (Tox21).
Results filed as inconclusive are left out. Activity calls are given as the source filed them. Calls follow the shape of the dose curve; as a rule, active = well fitted activation curve with a large enough effect in the signal ratio in the repeat runs (not every such curve was filed as active); inconclusive = weak or mixed curves; inactive = flat fitted curve, though single readings scatter; the % refers to the signal ratio.

Test: p53 small molecule agonists, cell-based qHTS assay (AID 1963582)
Details: HCT-116 p53RE-bla reporter, beta-lactamase FRET ratio, 16 h; series mostly up to 66 µM; activation: at the top concentration
Excerpt: National Center for Advancing Translational Sciences [NCATS]
Division of Preclinical Innovation [DPI]
U.S. Environmental Protection Agency [EPA]
National Institutes of Environmental Health Sciences [NIEHS]
National Toxicology Program [NTP]
U.S. Food and Drug Administration [FDA]
p53, a tumor suppressor protein, is activated following cellular insult, including DNA damage and other cellular stresses. The activation of p53 regulates cell fate by inducing DNA repair, cell cycle arrest, apoptosis, or cellular senescence. The activation of p53, therefore, is a good indicator of DNA damage and other cellular stresses. […] The activation of the reporter gene under culture conditions can be detected by fluorescence intensity. This cell line was used to screen the Tox21 10K compound library in a 1536-well plate format and to identify agonists that activate the p53 signaling pathway.
Tox21 Assay Protocol Summary:
The p53RE-bla cells were dispensed at 4,000 cells/5 ul/well in 1536-well black wall/clear bottom plates using a Multidrop dispenser. After the assay plates were incubated at a 37 C/5% CO2 incubator for 5 hours, 23 nL of compounds dissolved in DMSO, positive controls or DMSO only was transferred to the assay plate by a pin tool. The plates were incubated at 37 C for 16 hours. After 1 uL of LiveBLAzerTM B/G FRET substrate was added using a Flying Reagent Dispenser, the plates were incubated at room temperature for 2 hours, and fluorescence intensity was measured by an Envision plate reader.
% is scaled to controls: 0 for no effect and ±100 for the full control effect.

Compound | activation
O=C(O)Cc1c(Cl)ccc(Cl)c1Cl | -2.6% (inactive)
Clc1nnc(Cl)c2ccccc12 | -2.16% (inactive)
C1COC(NC(C2CC2)C2CC2)=N1 | -0.0882% [at 30.3 µM] (inactive)
CCCCCOC(=O)CCC | 4.97% (inactive)
CC1(C)S[C@@H]2[C@H](N=CN3CCCCCC3)C(=O)N2[C@H]1C(=O)O | -0.671% [at 30.3 µM] (inactive)
CCCCCCC/C=C/C=O | -1.22% (inactive)
Nc1ccc(S(=O)(=O)Nc2ccccc2)cc1 | 0.896% [at 30.3 µM] (inactive)
CCOC(=O)C(C)(C)C | -0.505% (inactive)
CCOc1cc(OCC)c(C(C)=O)cc1OCC | -5.25% (inactive)
C[C@H]1NCc2cc(-c3ccc4c(=O)c(C(=O)O)cn(C5CC5)c4c3OC(F)F)ccc21 | -3.01% [at 13.5 µM] (inactive)
C=CCOC(=O)/C=C\C(=O)OCC=C | 0.736% (inactive)
CCCCc1ccc2c(n1)[C@@H](c1ccc(OC)cc1C[C@H](C)C(=O)O)[C@H](C(=O)O)[C@H]2c1ccc2c(c1)OCO2 | -3.76% (inactive)
c1ccc2c(CC3=NCCN3)cccc2c1 | 2.18% [at 30.3 µM] (inactive)
CC(C)Oc1ccccc1O | 0.473% (inactive)
CC(C)CCOC(=O)CC(C)C | 0.072% (inactive)
O=C1c2ccccc2C(=O)c2cc(Cl)ccc21 | -0.497% [at 5.99 µM] (inactive)
CCCCCCCC/C=C/C(=O)O | -1.24% [at 30.3 µM] (inactive)
CCCCOc1ccc(OCCCN2CCOCC2)cc1 | -6.4% [at 30.3 µM] (inactive)
CC(=O)O[C@H]1C[C@@H]2CC[C@@H]3[C@H](CC[C@@]4(C)[C@H]3C[C@H]([N+]3(C)CCCCC3)[C@@H]4OC(C)=O)[C@@]2(C)C[C@@H]1N1CCCCC1 | 2.47% [at 30.3 µM] (inactive)
CC(=O)NO | 1.75% [at 30.3 µM] (inactive)

Compound | activation
OCCNCc1ccccc1 | 0.153% (inactive)
CC(=O)c1c(C)cc(C(C)(C)C)cc1C | 1.63% (inactive)
O=C(Nc1ccc([N+](=O)[O-])cc1)Nc1ccc([N+](=O)[O-])cc1 | 2.59% [at 30.3 µM] (inactive)
C[C@H]1O[C@H](O[C@H]2[C@H](O)[C@@H](O)[C@@H](O[C@H]3[C@H](O)[C@@H](O)[C@H](O)O[C@@H]3CO)O[C@@H]2CO)[C@H](O)[C@@H](O)[C@@H]1N[C@H]1C=C(CO)[C@@H](O)[C@H](O)[C@H]1O | 1.26% [at 30.3 µM] (inactive)
NS(=O)(=O)Cc1noc2ccccc12 | 1.07% [at 30.3 µM] (inactive)
CCN(CC)CCNC(=O)COc1ccc(Cl)cc1 | -0.0499% [at 30.3 µM] (inactive)
C[C@@H]1CN(c2c(F)c(N)c3c(=O)c(C(=O)O)cn(C4CC4)c3c2F)C[C@H](C)N1 | -0.164% [at 13.5 µM] (inactive)
CC(C)(C)NCC(O)c1cc(O)cc(O)c1 (stereo not given) | -0.365% [at 30.3 µM] (inactive)
CO[Si](CCCNc1ccccc1)(OC)OC | 0.246% (inactive)
O=C1c2ccccc2C(=O)N1CCl | 1.93% (inactive)
Cc1cccc(Oc2ccccc2)c1 | -1.16% (inactive)
Cc1ccc(Cl)cc1Cl | -1.87% (inactive)
Nc1c(Cl)cc(Cl)cc1Cl | 2.02% (inactive)
CCn1cc(C(=O)O)c(=O)c2cnc(N3CCCC3)nc21 | 1.25% [at 5.99 µM] (inactive)
FC(F)(F)C(F)(F)C(F)(F)C(F)(F)CCI | 0.981% [at 30.3 µM] (inactive)
COC(=O)c1c(C)cc(O)c(C)c1O | 2.32% (inactive)
N#CSCC(=O)O | 0.0282% [at 30.3 µM] (inactive)
COS(=O)(=O)C(F)(F)F | -6.32% (inactive)
ONc1ccccc1 | -0.557% (inactive)
CCCn1cnc2c1c(=O)n(CCCCC(C)=O)c(=O)n2C | -0.176% [at 30.3 µM] (inactive)
